Screening data deposited in PubChem by several laboratories.
DAGLB inhibitor – diacylglycerol lipase beta (human) inhibition; Q8NCG7; HEK293T DAGLB membrane lysate, EnzChek fluorogenic substrate; 340,000 tested, 0.059% active; AID 504411; inhibition, % at 5.17 µM; in the data active = inhibition above about 34%;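 note: 0% = enzyme with vehicle and 100% = wells lacking enzyme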
Target sequence (Q8NCG7 whole entry, looked up): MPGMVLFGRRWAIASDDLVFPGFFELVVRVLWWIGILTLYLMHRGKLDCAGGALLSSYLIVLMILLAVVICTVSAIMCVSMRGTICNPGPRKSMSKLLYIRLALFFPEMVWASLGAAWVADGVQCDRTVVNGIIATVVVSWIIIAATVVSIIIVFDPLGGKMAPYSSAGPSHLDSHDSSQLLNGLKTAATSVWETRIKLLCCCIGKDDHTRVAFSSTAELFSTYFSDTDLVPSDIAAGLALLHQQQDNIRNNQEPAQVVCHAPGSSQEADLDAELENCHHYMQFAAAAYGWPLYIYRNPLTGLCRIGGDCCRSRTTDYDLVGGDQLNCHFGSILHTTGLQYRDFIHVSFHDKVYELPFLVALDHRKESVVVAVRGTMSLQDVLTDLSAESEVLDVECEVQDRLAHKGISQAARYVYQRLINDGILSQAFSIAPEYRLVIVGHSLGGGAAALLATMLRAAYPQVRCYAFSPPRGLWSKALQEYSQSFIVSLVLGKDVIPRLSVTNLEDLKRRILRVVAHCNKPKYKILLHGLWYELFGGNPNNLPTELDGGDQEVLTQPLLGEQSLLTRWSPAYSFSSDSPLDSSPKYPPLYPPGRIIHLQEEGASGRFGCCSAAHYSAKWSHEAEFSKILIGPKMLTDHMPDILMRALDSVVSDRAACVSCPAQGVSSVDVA
ARNT-TACC3 inh – disrupts binding between human ARNT and TACC3. Q9Y6A5. AlphaScreen His-ARNT PAS-B/GST-TACC3 binding, luminescence; TACC3 fragment carries E629A point mutation. inhibition, % at 9.99 µM. 390,000 tested, 0.66% active. AID 623870;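 active = mean inhibition of replicates at least 50% and at least half of replicates each reaching 50%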;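 note: 0% = complete ARNT plus TACC3 wells and 100% = ARNT alone without TACC3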
sPLA2-III inh – Inhibits HGIII-sPLA2 liposome hydrolysis, primary screen; QFRET BODIPY PC-A2 liposome hydrolysis, fluorescence; inhibition, % at 12.2 µM; 370,000 tested, 0.56% active;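 active = inhibition above mean plus 3 SD of compounds lying within the high and low control bounds, cut at about 19% in these data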;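 note: 0% = median of test compound wells and 100% = no enzyme DMSO wells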
NadD block – inhibitors of Staphylococcus aureus NadD | inhibition, % at 20 µM | 360,000 tested, 0.78% active | purified NadD enzyme, colorimetric absorbance read-out; in the data active = inhibition above about 26%
Neddyl block – cullin neddylation inhibition; P61081+Q13564; TR-FRET cullin neddylation, biochemical; inhibition, % at 25 µM; 360,000 tested, 0.58% active; AID 651699; in the data active = inhibition above about 36%
Neddyl inh conf – cullin neddylation inhibition, confirmation. calls only at 25 µM. shares compounds with Neddyl block. TR-FRET cullin neddylation biochemical assay. 1,800 tested, 13% active; in the data active = inhibition above about 40%;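 note: neddylation substrate is the cullin 1 ring ligase complex with SKP2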
Numbers without * were called inactive; i = inactive; · = no result shown; + = active, no number. An excerpt weighted towards active compounds, which were near 2% of everything screened.

SMILES | DAGLB inhibitor | ARNT-TACC3 inh | sPLA2-III inh | NadD block | Neddyl block | Neddyl inh conf
CSc1ccc(/C=C2\CCn3c2nc2cc(C(=O)O)ccc2c3=O)cc1 | -0.2 | 24.0 | 15.8 | 1.8 | 46.4* | +
COc1ccc(C#Cc2cnc3c(c2)C(=O)N([C@H](C)CO)C[C@H](C)[C@@H](CN(C)C(=O)CC2CC2)O3)cc1 | · | 0.9 | · | · | · | ·
COc1ccccc1C(=O)Nc1ccc2c(c1)nc1n2CCN(Cc2ccccc2)C1 | 5.8 | 12.1 | -9.8 | 9.8 | 53.7* | i
CCN1[C@@H]2c3ccc(-c4cccc(F)c4)c(=O)n3C[C@@H]2[C@@H](CO)[C@@H]1C(=O)N(C)C | · | 1.9 | · | · | · | ·
Cc1cccc(NC(=O)CN2C(=O)N/C(=C/c3ccc(C)o3)C2=O)c1 | 2.9 | -3.5 | -19.3 | 2.0 | -16.4 | ·
O=C(Nc1nc2ccccc2n1Cc1ccccc1)c1ccc(COc2ccccc2[N+](=O)[O-])o1 | -4.3 | -8.4 | -2.0 | 20.3 | 13.6 | ·
COc1ccc(/C=N/NC(=O)c2sccc2C)c2ccccc12 | -2.5 | -1.5 | -6.9 | 0.7 | 38.6* | i
CCN(CC)S(=O)(=O)c1cccc(C(=O)Nc2cccc(C)c2)c1 | -3.5 | 0.9 | -6.8 | -7.9 | 13.2 | ·
CNc1cncc(-c2ccccc2NC(C)=O)n1 | · | · | 13.4 | -3.4 | 41.6* | i
COc1ccc(C(=O)Nc2ccc(NC(=O)c3ccccc3)cc2)cc1S(=O)(=O)N1CCOCC1 | 0.3 | -3.5 | -1.7 | 3.5 | 40.8* | i
COc1ccc(S(=O)(=O)N(C)C[C@@H]2Oc3ccc(NC(=O)NC(C)C)cc3CC(=O)N([C@@H](C)CO)C[C@H]2C)cc1 | · | 2.1 | · | · | · | ·
CCN(CC)c1ccc(/C=N/NC(=O)Cc2ccc(OC)c(OC)c2)cc1 | 4.2 | 4.0 | 3.7 | -4.3 | 49.5* | +
CC1(C)CC(=O)C2=C(C1)NC1=C(C(=O)c3ccccc31)C2c1ccc(O)cc1 (configuration not stated) | 22.4 | 8.3 | -11.5 | 1.2 | -52.8 | ·
CC1CCN(c2ccccc2NC(=O)c2cc3ccccc3o2)CC1 | -16.9 | -5.4 | -1.3 | 17.9 | 37.4* | i
CCOC(=O)c1[nH]c2ccc(OC)cc2c1NC(=O)c1ccccc1C(=O)O | 1.2 | · | 0.8 | -0.6 | 42.9* | i
O=C(Oc1cccc2cccnc12)c1ccco1 | -1.1 | 53.9* | -1.2 | 5.5 | -0.7 | ·
CC(=O)NC(c1cccc([N+](=O)[O-])c1)c1ccc2cccnc2c1O (configuration not stated) | 7.4 | 21.5 | 0.3 | 6.4 | -18.1 | ·
Cc1ccc(O)c(NC(=O)CSc2n[nH]c(-c3ccccc3)n2)c1 | 0.6 | -1.4 | -19.2 | -8.0 | 3.8 | ·
Nc1[nH]c(C(=O)c2ccccc2)c(-c2ccc(Br)cc2)c1C(=O)c1cccs1 | · | · | -12.7 | 12.2 | -5.6 | ·
CO[C@H]1CC[C@@H]2CCOc3ccc(C#N)cc3C(=O)N(C)C[C@@H](OC)[C@H](C)C(=O)N(C)C[C@H]1O2 | · | 1.2 | · | · | · | ·
O=c1c2ccccc2[nH]c2ccc(O)cc12 | -1.0 | -1.0 | -18.9 | 4.8 | 42.0* | ·
COc1ccc(S(=O)(=O)Nc2ccc3c(c2)CC(=O)N([C@H](C)CO)C[C@@H](C)[C@H](CN(C)Cc2ccc(Cl)c(Cl)c2)O3)cc1 | · | 1.2 | · | · | · | ·
CCN(CC)c1ccc(/C=N/NC(=O)C2CC2)cc1 | -0.1 | 1.3 | 4.7 | -5.2 | 51.0* | +
Cc1c(-c2nc(-c3ccc(C(F)(F)F)cc3)no2)n(C)oc1=O | · | 3.0 | 1.5 | -1.6 | 41.8* | i
Cc1ccc(C(=O)NC(=S)NNC(=O)c2ccccc2[N+](=O)[O-])cc1 | 0.8 | -6.3 | 0.1 | 8.9 | -13.1 | ·
SMILES | DAGLB inhibitor | ARNT-TACC3 inh | sPLA2-III inh | NadD block | Neddyl block | Neddyl inh conf
C[C@@H]1CN([C@@H](C)CO)C(=O)c2cc(NC(=O)Cc3ccccc3)ccc2O[C@@H]1CN(C)C(=O)Nc1ccc2c(c1)OCO2 | · | -2.6 | · | · | · | ·
O=C(c1ccco1)N1N=C(c2cccs2)CC1c1cc([N+](=O)[O-])ccc1O (configuration not stated) | 9.0 | 3.3 | -50.3 | 8.1 | -15.8 | ·
O=C(CCN1C(=O)/C(=C\c2ccco2)SC1=S)Nc1ccc(C(=O)O)c(O)c1 | 6.3 | 12.7 | -18.3 | 39.5* | 8.9 | ·
CCc1nn(CC(=O)NCCC(C)C)c(=O)c2cc3c(OC)cccc3n12 | -1.5 | 0.1 | -4.2 | -0.6 | 39.8* | i
COc1cc(/C=N/NC(=O)/C(=C\c2ccc([N+](=O)[O-])cc2)NC(=O)c2ccccc2)cc(OC)c1O | 3.5 | 1.2 | -5.4 | 9.9 | -41.0 | ·
COc1ccc(S(=O)(=O)N[C@H]2CC[C@@H](CCn3cc(-c4ccccc4F)nn3)O[C@H]2CO)cc1 | · | 4.9 | · | · | · | ·
O=C(NC1CCCCC1)c1cnn2c(C(F)(F)F)cc(-c3ccco3)nc12 | -0.3 | -8.3 | -1.5 | 10.7 | 42.5* | +
